Where a name gives a salt, the structure may show the parent alone. A number with no mark means an inactive call.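 How the source made its calls: active = normalised median growth AUC below 0.1 of DMSO control; inactive = AUC 0.1 or higher.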
Columns and labels:
Assay in all cases: growth AUC normalised to DMSO control (median) (fraction of control); higher = less growth inhibition, active = hit call of the paper
Settings in all cases: 20 µM
P. vulgatus RND KO = tested on: P. vulgatus RND KO
Procedure, shortened: (§1)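 Strains were passaged twice overnight without oxygen, then grown in mGAM in 96-well plates with each approved-drug library compound at 20 μM and 1% DMSO, starting at OD578 0.01. OD578 was read hourly for 24 h inside an anaerobic incubator. Curves were truncated at entry into stationary phase, and the trapezoidal-rule area under the curve was normalised to same-plate vehicle wells. The value is the median across three biological replicates.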

P. vulgatus WT = tested on: P. vulgatus WT
Procedure, shortened: as §1

[1] = tested on: S. enterica typhimurium WT
Procedure, shortened: as §1

[2] = tested on: S. enterica typhimurium tolC KO
Procedure, shortened: as §1
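Further: active when median AUC fell below 0.1.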

| SMILES | growth AUC normalised to DMSO control (P. vulgatus RND KO) | growth AUC normalised to DMSO control (P. vulgatus WT) | growth AUC normalised to DMSO control [1] | growth AUC normalised to DMSO control [2] |
| --- | --- | --- | --- | --- |
| CN(CCCN1c2ccccc2CCc2ccccc21)CC(=O)c1ccc(Cl)cc1 [Lofepramine] | 0.944 | 0.964 | 0.985 | 0.957 |
| CCCCCNC(=N)N/N=C/c1c[nH]c2ccc(OC)cc12 [Tegaserod maleate] | 0.999 | 0.991 | 0.994 | 0.941 |
| CN(C)CCc1c[nH]c2ccc(Cn3cncn3)cc12 [Rizatriptan benzoate] | 1.02 | 1.03 | 1 | 0.994 |
| CC1(C)S[C@@H]2[C@H](NC(=O)C(c3ccccc3)S(=O)(=O)O)C(=O)N2[C@H]1C(=O)O (stereo partly specified) [Sulbenicillin sodium salt] | 0.00728 (active) | 0.00538 (active) | 0.116 | 0.00823 (active) |
| CC1(C)O[C@@H]2C[C@H]3[C@@H]4CCC5=CC(=O)C=C[C@]5(C)[C@H]4[C@@H](O)C[C@]3(C)[C@]2(C(=O)CO)O1 [Desonide] | 0.783 | 0.993 | 0.996 | 1 |
| Nc1nc(CC(=O)Nc2ccc(CCNC[C@H](O)c3ccccc3)cc2)cs1 [Mirabegron] | 1 | 0.989 | 0.991 | 1 |
| CCCC(=O)OCOC(=O)C1=C(C)NC(C)=C(C(=O)OC)C1c1cccc(Cl)c1Cl (stereo unspecified) [Clevidipine] | 0.986 | 0.992 | 0.98 | 1 |
| CC(=O)N[C@@H](CCC(N)=O)C(=O)O [Acetyl-L-glutamine] | 0.995 | 1 | 0.998 | 0.999 |
| Cc1nc(C)c(Cl)c(O)c1Cl [Clopidol] | 1.01 | 0.991 | 1.01 | 0.983 |
| CNCC[C@@H](Oc1cccc2ccccc12)c1cccs1 [(R)-Duloxetine hydrochloride] | 1.02 | 0.993 | 0.999 | 0.929 |
| CC[C@@H]([C@H](C)O)n1ncn(-c2ccc(N3CCN(c4ccc(OC[C@@H]5CO[C@@](Cn6cncn6)(c6ccc(F)cc6F)C5)cc4)CC3)cc2)c1=O [Posaconazole hydrate] | 0.87 | 0.875 | 1.01 | 0.979 |
| Nc1ccc2cc3ccc(N)cc3nc2c1 [Proflavine hemisulfate] | 0.996 | 0.995 | 0.955 | 0.91 |
| COc1cc(N)cn[n+]1-c1ccccc1 [Amezinium metilsulfate] | 1.01 | 1 | 1 | 1 |
| O=C(O)Cc1ccccc1Oc1ccc(Cl)cc1Cl [Fenclofenac] | 0.992 | 1.05 | 1.02 | 1.02 |
| CC(C(=O)O)c1ccc2c(c1)CC(=O)c1ccccc1S2 (stereo unspecified) [Zaltoprofen] | 1.02 | 1.01 | 0.998 | 0.978 |
| CN[C@@H]1[C@@H](O[C@H]2O[C@H](CO)[C@@H](N)[C@H](O)[C@H]2O)OC2C[C@@H](N)[C@@H](O[C@H]3[C@H](O)[C@@H](O)[C@H](N)C[C@@H]3N)OC2[C@@H]1O (stereo partly specified) [Apramycin] | 1 | 0.998 | 1.01 | 0.996 |
| O=C(O)CSCC(=O)NC1CCSC1=O (stereo unspecified) [Erdosteine] | 1.02 | 1.04 | 1 | 0.999 |
| CC(=O)NS(=O)(=O)c1ccc(NC(=O)c2ccccc2C(=O)O)cc1 [Phthalylsulfacetamide] | 0.999 | 0.997 | 1 | 1 |
| CC1=NN(c2ccccc2)C(=O)C1 [Edaravone] | 0.998 | 1.01 | 1 | 0.982 |
| CC(C)Cc1ccc(C(C)C(=O)OCc2ccccn2)cc1 (stereo unspecified) [Ibuprofen Piconol] | 1 | 1.05 | 0.999 | 0.875 |
| CC(=O)[C@@]12O[C@](C)(c3ccccc3)O[C@@H]1C[C@H]1[C@@H]3CCC4=CC(=O)CC[C@]4(C)[C@H]3CC[C@@]12C [Algestone acetophenide] | 0.955 | 0.983 | 1 | 0.993 |
| Cc1cc2nc3ccc(=[N+](C)C)cc-3sc2cc1N [Tolonium chloride] | 0.996 | 1 | 0.981 | 0.987 |

| SMILES | growth AUC normalised to DMSO control (P. vulgatus RND KO) | growth AUC normalised to DMSO control (P. vulgatus WT) | growth AUC normalised to DMSO control [1] | growth AUC normalised to DMSO control [2] |
| --- | --- | --- | --- | --- |
| O=C(O)C[C@H](O)C[C@H](O)/C=C/c1c(C2CC2)nc2ccccc2c1-c1ccc(F)cc1 [Pitavastatin calcium] | 0.983 | 1 | 1.01 | 0.999 |
| N#C/C(=C1/SCC(c2ccccc2Cl)S1)n1ccnc1 (stereo unspecified) [Lanoconazole] | 1.04 | 1.08 | 1 | 0.834 |
| OC[C@H]1O[C@H](O[C@H]2O[C@H](CO)[C@@H](O)[C@H](O)[C@H]2O)[C@H](O)[C@@H](O)[C@@H]1O [Trehalose dihydrate] | 1 | 1 | 1.01 | 1.01 |
| O=C(O)Cc1csc(-c2ccc(Cl)cc2)n1 [Fenclozic acid] | 1.01 | 1.03 | 1.01 | 0.98 |
| O=C(Cn1c(=O)sc2ccc(Cl)cc21)N1CCN(CCO)CC1 [Tiaramide Hydrochloride] | 1 | 1.04 | 1.01 | 0.995 |
| Cc1cc(C#N)cc(C)c1Oc1nc(Nc2ccc(C#N)cc2)nc(N)c1Br [Etravirine] | 1.03 | 1.02 | 1.01 | 1.01 |
| CCOC(=O)C(C)(N)Cc1cc(I)c(Oc2cc(I)c(O)c(I)c2)c(I)c1 (stereo unspecified) [Etiroxate hydrochloride] | 0.415 | 0.571 | 1.01 | 1 |
| CCCCNC(=N)NC(=N)N [Buformin] | 1.04 | 1.06 | 1.02 | 0.991 |
| COc1ccc(CNc2nc(N3CCC[C@H]3CO)ncc2C(=O)NCc2ncccn2)cc1Cl [Avanafil] | 1 | 1.03 | 1.01 | 0.962 |
| COC(=O)C1=C(C)NC(C)=C(C(=O)OCCN2CCN(C(c3ccccc3)c3ccccc3)CC2)C1c1cccc([N+](=O)[O-])c1 (stereo unspecified) [Manidipine Dihydrochloride] | 1.03 | 1.02 | 0.999 | 1.02 |
| O=C1OC(c2ccc(O)cc2)(c2ccc(O)cc2)c2ccccc21 [Phenolphthalein] | 0.979 | 0.994 | 1.02 | 0.524 |
| NC(=O)c1ncn([C@@H]2O[C@H](CO)[C@@H](O)[C@H]2O)c1O [Mizoribine] | 1.04 | 1.01 | 1.01 | 0.996 |
| CC(=O)OCC(=O)[C@@]1(O)CC[C@H]2[C@@H]3CCC4=CC(=O)C=C[C@]4(C)[C@@]3(F)[C@@H](O)C[C@@]21C [Isoflupredone acetate] | 1.03 | 0.986 | 1 | 0.98 |
| Oc1c(Cl)cc(Cl)cc1Sc1cc(Cl)cc(Cl)c1O [Bithionol] | 0.0149 (active) | 0.0115 (active) | 0.991 | 0.0167 (active) |
| CC(C)Cc1ccc(CC(=O)O)cc1 [Ibufenac] | 1.06 | 1.06 | 1.01 | 0.981 |
| COC(=O)N/N=C/c1c[n+]([O-])c2ccccc2[n+]1[O-] [Carbadox] | 0.0197 (active) | 0.0112 (active) | 0.558 | 0.591 |
| CCCSc1nc(N[C@@H]2C[C@H]2c2ccc(F)c(F)c2)c2nnn([C@@H]3C[C@H](OCCO)[C@@H](O)[C@H]3O)c2n1 [Ticagrelor] | 0.786 | 0.544 | 1.03 | 0.899 |
| NC(=O)c1cn(Cc2c(F)cccc2F)nn1 [Rufinamide] | 0.994 | 0.963 | 1 | 1 |
| COCCCOc1cc(C[C@@H](C[C@H](N)[C@@H](O)C[C@H](C(=O)NCC(C)(C)C(N)=O)C(C)C)C(C)C)ccc1OC [Aliskiren hemifumarate] | 1 | 1.05 | 0.997 | 1 |
| CCCCOCCOCCOCc1cc2c(cc1CCC)OCO2 [Piperonyl butoxide] | 1.08 | 1.05 | 1.02 | 0.872 |
| OC[C@H]1O[C@@H](n2cnc3cncnc32)[C@H](O)[C@@H]1O [Nebularine] | 0.991 | 0.997 | 1 | 0.997 |
| CC(C)C(=O)OCC(=O)[C@@]12O[C@H](C3CCCCC3)O[C@@H]1C[C@H]1[C@@H]3CCC4=CC(=O)C=C[C@]4(C)[C@H]3[C@@H](O)C[C@@]12C [Ciclesonide] | 1.02 | 1.02 | 1.01 | 1.01 |

From the supplement of paper PMC12350171
